High-throughput results: PubChem, The Scripps Research Institute Molecular Screening Center
Hits are enriched below; roughly 1.6% of the tested compounds scored in any of these assays.
MOR-DOR inv ag: mu-delta opioid heterodimer inverse agonism; P35372+P41143; 340,000 compounds, 0.21% hits; inhibition, % at 9.3 µM; cell-based MOR-DOR heterodimer luminescence; AID 504357; in the data active = inhibition above about 22%, passing the limit was not always enough;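 note: 0% = cells with DMSO and 100% = wells without cells with DMSO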
OPRM1-OPRD1 ag: OPRM1-OPRD1 heterodimerization agonism; P35372+P41143; cells, luminescence; activation, % at 9.3 µM; 340,000 compounds, 0.3% hits; AID 504326; in the data active = activation above about 18%;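 note: 0% = vehicle-treated cells and 100% = reference agonist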
HTR2A ag: activates the mouse 5-HT2A serotonin receptor. CHO-K1 mHTR2A beta-arrestin complementation, luminescence; percent of 30 µM serotonin response. activation, % at 7.6 µM. 360,000 compounds, 0.66% hits. AID 624169;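 active = activation above a run cutoff, the mean activation of all tested compounds plus 3 SD, cut at about 14% in these data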;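 note: 0% = plate median of compound wells and 100% = 30 µM serotonin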
HTR5A ag: activates human HTR5A in OPRM1-OPRD1 agonist counter-screen | P47898 | HTR5A agonist assay, luminescence, cell-based | activation, % at 9.3 µM | 340,000 compounds, 0.61% hits | AID 504692; in the data active = activation mostly above about 9.5%, no sharp cut-off; inactive = mostly below about 7.6%;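 note: 0% = cells with vehicle only and 100% = reference agonist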
Target sequence (P47898 whole entry, looked up): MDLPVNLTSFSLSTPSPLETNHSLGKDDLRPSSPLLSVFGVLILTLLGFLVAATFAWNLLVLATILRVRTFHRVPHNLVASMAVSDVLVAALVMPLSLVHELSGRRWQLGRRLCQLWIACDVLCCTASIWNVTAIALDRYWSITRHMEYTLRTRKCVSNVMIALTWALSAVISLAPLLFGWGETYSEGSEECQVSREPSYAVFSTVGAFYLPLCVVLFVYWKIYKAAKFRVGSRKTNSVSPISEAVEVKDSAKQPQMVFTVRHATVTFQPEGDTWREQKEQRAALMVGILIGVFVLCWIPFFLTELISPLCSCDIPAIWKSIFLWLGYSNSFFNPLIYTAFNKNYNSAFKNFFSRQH
HTR5A inv ctr: inverse agonist of human HTR5A in OPRM1-OPRD1 counter-screen; inhibition, % at 9.3 µM; HTR5A cell line, luminescence, inverse agonism; AID 504634; 340,000 compounds, 0.083% hits; P47898; in the data active = inhibition mostly above about 23%, no sharp cut-off; inactive = mostly below about 18%;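 note: 0% = cells with DMSO and 100% = no-cell wells with DMSO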
MOR ag counter: counter-screen for mouse HTR2A agonists: human mu opioid receptor agonists. shares compounds with HTR2A ag. U2OS OPRM1 beta-arrestin PathHunter, luminescence; DMSO 0%, DAMGO 9.3 µM 100%. activation, % at 9.3 µM. 2,300 compounds, 5.3% hits;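 active = mean activation above the mean of DMSO-only wells plus 3 SD, cut at about 0.5% in these data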
HTR2A ag conf: confirmation of mouse HTR2A serotonin receptor agonists; shares compounds with HTR2A ag; CHO-K1 PathHunter beta-arrestin recruitment, luminescence; DMSO 0%, 30 µM serotonin 100%; activation, % at 7.6 µM; 2,300 compounds, 19% hits; AID 624381;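 active = mean activation across triplicates above the hit threshold derived in the original primary screen, cut at about 15% in these data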
* = called active by the depositor; . = no result given.

SMILES	MOR-DOR inv ag	OPRM1-OPRD1 ag	HTR2A ag	HTR5A ag	HTR5A inv ctr	MOR ag counter	HTR2A ag conf
O=C(NCCc1c[nH]c2ccccc12)C(=O)NCC1OCCN1S(=O)(=O)c1ccc(F)cc1 (stereo not drawn)	0	0	5	11	-35	.	.
Cc1ccn2cc(CNS(=O)(=O)c3ccc4c(c3)OCCO4)nc2c1	13	-2	26*	10	-18	0	2
O=C(NNC(=O)c1ccccc1-c1ccccc1C(=O)O)c1ccccc1	7	-1	3	-2	5	.	.
CC(Sc1ccc(Cl)cc1)C(=O)NCc1ccc2c(c1)OCO2 (stereo not drawn)	0	0	22*	0	-2	-1	2
Cn1cc(-c2csc(C(O)c3ccc(F)cc3)n2)cn1 (stereo not drawn)	.	.	11	.	.	.	.
COc1ccc(C2/C(=C(\O)c3ccc4c(c3)OCCO4)C(=O)C(=O)N2Cc2cccnc2)cc1OC (stereo not drawn)	15	-3	20*	0	4	-1	0
COC(=O)c1ccc2nc(C3CCCCC3)c(Cc3ccccc3)n2c1	.	.	2	.	.	.	.
S=c1[nH]nc(C2CCCCC2)n1Cc1ccccc1	12	-3	15*	-1	10	0	-2
CNC[C@H](O)c1cccc(O)c1	3	-1	17*	4	-13	0	47*
C[C@@H]1CCCCO[C@@H](CN(C)C(=O)CCCN(C)C)[C@@H](C)CN([C@H](C)CO)C(=O)c2cc(NC(=O)CCC(F)(F)F)ccc2O1	.	.	-2	.	.	.	.
O=C1N/C(=N/O)S/C1=C\c1ccccc1-n1cccn1	7	-1	16*	-1	-26	0	0
CC1CCN(C(=O)c2ncn3c2c(=O)[nH]c2cccnc23)CC1	.	.	2	.	.	.	.
FC(F)Oc1ccc(/C=N/n2c(Cc3ccc(Br)cc3)n[nH]c2=S)cc1	-56	11	2	-4	12	.	.
CCOC(=O)c1[nH]c2ccccc2c1NC(=O)Nc1ccc(OC)cc1	-11	2	25*	-4	9	0	0
O=C1Nc2cccc3c2N(CCC3)C2=C1CCC2	.	.	2	.	.	.	.
O=C1c2ccccc2C(c2nnnn2-c2ccc3c(c2)OCCO3)N1CCc1ccccc1F (stereo not drawn)	.	.	-4	.	.	.	.
C[C@@H]1c2ccccc2N2C[C@H](Cc3ccc(C(=O)c4ccccc4)cc3)C[C@@H]12	.	.	16*	.	.	0	-5
O=C(c1ccc2c(=O)n(C3CCCC3)c(=S)[nH]c2c1)N1CCN(C2CCCCC2)CC1	6	-1	9	4	-12	.	.
CC(C)NC(=O)CN1CCN(C(c2ccnc3ccccc23)c2nnnn2-c2ccc3c(c2)OCCO3)CC1 (stereo not drawn)	.	.	3	.	.	.	.
CNC(=O)C1CCN(S(=O)(=O)c2c(C)noc2/C=C/c2ccc(OC)cc2)CC1	12	-2	20*	-3	9	0	-4
Cc1ccc(CN2CCN(c3ccccn3)CC2)s1	12	-2	49*	0	14	0	103*
CCOc1ccc(C(=O)NCC(=O)Nc2ccc3c(c2)OCO3)cc1OCC	1	0	-6	-1	2	.	.
O=C(COC(=O)c1ccc(O)cc1O)NC(=O)NCc1ccccc1	15	-4	-2	0	21	.	.
O=C1C(=O)c2ccccc2C(O)=C1c1cccc([N+](=O)[O-])c1	.	.	20*	.	.	-1	-5
O=C(Nc1ccc2c(c1)OCO2)C1COc2ccccc2O1 (stereo not drawn)	10	-2	5	4	4	.	.
SMILES	MOR-DOR inv ag	OPRM1-OPRD1 ag	HTR2A ag	HTR5A ag	HTR5A inv ctr	MOR ag counter	HTR2A ag conf
O=C1Nc2ccccc2/C1=N/N=C/c1cccc(O)c1	5	-1	-1	3	19	.	.
Oc1cc2c(cc1O)[C@@H](c1ccccc1)CNCC2	-2	0	19*	4	-11	0	48*
Cc1cccc(C)c1NC(=O)C1(C)CSCC(=O)N1Cc1cccc(C(F)(F)F)c1 (stereo not drawn)	.	.	1	.	.	.	.
COc1cc(C#N)ccc1OC(=O)c1cccc(S(=O)(=O)N2CCN(C)CC2)c1	6	-1	18*	-3	4	-1	-6
CN(C)CCNC(=O)c1cc2ccccc2oc1=O	9	-2	16*	2	-17	0	-3
O=C(C[C@H]1C[C@H]2c3cc(NS(=O)(=O)c4ccc(F)cc4)ccc3O[C@H]2[C@H](CO)O1)NCc1ccncc1	.	.	-7	.	.	.	.
CN(C)c1ccc(O)c2c1CC1CC3[C@@H](N(C)C)C(=O)C(C(N)=O)C(=O)[C@]3(O)C(=O)C1C2=O (stereo partly drawn)	5	-1	67*	7	-23	0	153*
CC(=O)c1cccc(N2C(=O)Nc3ccccc3N2O)c1	9	-1	5	1	1	.	.
CC1CCN(c2ncnc3nc[nH]c23)CC1	6	-1	25*	16	-42	0	1
CC1CCN(c2nc3c(c(=O)[nH]c(=O)n3C)n2CCSc2ncccn2)CC1	8	-1	60*	3	-5	0	-3
c1ccc(N2CCN(Cc3ccsc3)CC2)nc1	18	-4	35*	14	-40	-1	102*
CC(OC(=O)CCCN=C1NS(=O)(=O)c2ccccc21)C(=O)Nc1ccccc1F (stereo not drawn)	20	-4	25*	-1	2	-1	-4
CCOC(=O)C1=C(c2ccccc2)NC(=O)NC1c1ccc(O)c(OCC)c1 (stereo not drawn)	-3	1	3	-1	20	.	.
COc1cccc(CN2CCC2(C)C(=O)NCc2cccc(C(F)(F)F)c2)c1OC (stereo not drawn)	.	.	-3	.	.	.	.
CN1CCN(c2ccc(Cl)cc2NC(=O)c2ccc(=O)n(C)n2)CC1	15	-3	18*	4	-10	-1	1
CC(C)c1ccc(/C=C/C(=O)Nc2nc3ccc([N+](=O)[O-])cc3s2)cc1	5	-1	1	2	-15	.	.
CCN(Cc1ccccc1)C(=O)C(=O)c1cn(CC(=O)N2CCCC2)c2ccccc12	17	-3	16*	0	6	-1	-3
CC1(C(=O)NC2CCCC2)CCC(=O)N1CCCn1ccnc1 (stereo not drawn)	.	.	-4	.	.	.	.
